Screens as filed in PubChem BioAssay.
HEK293 tox – qHTS of GLP-1 Receptor Inverse Agonists: Cytotox Screen; HEK293 cAMP-luciferase reporter cells, luminescence, 24 h; Potency, µM (titrated, usually from 38.3 µM), for the others: at the top dose activity change, negative = inhibition, hits mostly inhibitors; hit rate 0.13% among 410,000; AID 624418, 2012;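 further: loss of luciferase light is scored as toxicity; potency means the concentration at half of the fitted maximal effect; on the % scale 0 is the no-effect control and ±100 the full control effect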
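Luminescence readout: signal drop marks cytotoxicity. Plated cells grew 12 h at 37 °C, 5% CO2, received 23 nL compound for 24 h, then got luciferase reagent, read after 12 min at RT.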
p53 reactivator – qHTS assay for re-activators of p53 using a Luc reporter; H1299 p53-A138V BP100-luciferase reporter, luminescence, 24 h; Potency, µM (top dose mostly 92.2 µM), inactives show at the highest dose activity change, positive = activation, actives largely listed as activators; hit rate 0.063% among 320,000; AID 504706, 2011; further: potency means the concentration at half of the fitted maximal effect; % of control where 0% means no effect; nearly all actives have a fitted effect of over 45% in size
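p53-null H1299 cells stably carrying temperature-sensitive p53-A138V and a BP100-luciferase reporter were pinned with compounds (4-point, 1:5 series) and held 24 hrs at 37 deg C. Luminescence was read 10 min after detection reagent.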
ClpP mod – qHTS Assay for Activators of ClpP; Potency, µM (titrated, usually from 57.5 µM), for the others: at the highest dose activity change, negative = active; purified B. subtilis ClpP, FRET peptide cleavage, 20 min; hit rate 1.9% among 340,000; ATP-dependent Clp protease proteolytic subunit (Bacillus subtilis (strain 168)), P80244; active means well fitted falling curve with a large enough effect; inconclusive means small, poorly fitted or top-dose-only effect; inactive means no such curve, though single readings can be large or run the other way; further: potency means the concentration at half of the fitted maximal effect; the source files actives as falling curves though it sought activators and does not explain the sign; nearly all actives have a fitted effect of over 65% in size
Target sequence (P80244 whole entry, looked up): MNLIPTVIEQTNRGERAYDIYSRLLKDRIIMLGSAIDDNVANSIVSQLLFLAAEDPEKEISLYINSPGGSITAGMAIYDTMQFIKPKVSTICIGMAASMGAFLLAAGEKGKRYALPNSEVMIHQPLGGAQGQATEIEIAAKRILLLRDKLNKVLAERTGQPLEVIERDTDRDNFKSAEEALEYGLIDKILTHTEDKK
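ClpP 10 microg/mL final, pH 8 Tris/KCl buffer with BSA, glycerol, Tween-20; compound pinned in; FRET-FV substrate; RT 20 min; Ex320/Em430; ΔFRET vs ADEP 5.8 microM, DMSO, no enzyme.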
GLP-1R agonist – qHTS of GLP-1 Receptor Agonists | Glucagon-like peptide 1 receptor (Homo sapiens), P43220 | HEK293 GLP-1R CRE-luciferase, luminescence, 4-6 h; cells express a hypersensitive GLP-1R form | Potency, µM (titrated, usually from 45.6 µM), for inactives: top-dose activation, hits mostly activators | hit rate 0.007% among 380,000 | AID 624172, 2012; further: potency means the concentration at half of the fitted maximal effect; % of control where 0% means no effect
Target sequence (P43220 whole entry, looked up): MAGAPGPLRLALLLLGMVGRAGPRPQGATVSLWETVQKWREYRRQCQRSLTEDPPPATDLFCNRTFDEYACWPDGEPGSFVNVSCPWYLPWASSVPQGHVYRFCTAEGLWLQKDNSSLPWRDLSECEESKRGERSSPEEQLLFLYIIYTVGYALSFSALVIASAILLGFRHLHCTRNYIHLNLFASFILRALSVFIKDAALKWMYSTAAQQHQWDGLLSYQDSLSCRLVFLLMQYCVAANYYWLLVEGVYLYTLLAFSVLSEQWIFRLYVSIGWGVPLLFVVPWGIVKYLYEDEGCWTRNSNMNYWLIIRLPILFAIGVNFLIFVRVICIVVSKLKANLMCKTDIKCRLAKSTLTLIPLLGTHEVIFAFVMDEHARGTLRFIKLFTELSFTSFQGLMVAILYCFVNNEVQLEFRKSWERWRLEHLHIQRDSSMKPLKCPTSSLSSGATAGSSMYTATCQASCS
LDHA inh – qHTS assay for inhibitors of human lactate dehydrogenase | L-lactate dehydrogenase A chain (Homo sapiens), P00338 | purified LDHA, NADH/diaphorase-resazurin fluorescence; active compounds read low | activity change, % (values are at about 110 or 230 µM) | hit rate 0.15% among 480,000 | AID 1347041, 2019; in the data active means activity change below about -30%; inconclusive means mostly about -25% to -30%;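 further: plate controls were DMSO wells for no effect and wells without enzyme for full effect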
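Resorufin fluorescence (ex540/em590), read at 0 and 20 min after diaphorase/resazurin addition, reports the NADH left after a 5 min room-temperature reaction of 2 nM human LDH5 with 0.06 mM NADH and 0.2 mM pyruvate.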
GLP1R inv ag – qHTS of GLP-1 Receptor Inverse Agonists (Inhibition Mode); Glucagon-like peptide 1 receptor (Homo sapiens), P43220; HEK293 GLP-1R CRE-luciferase, luminescence, 24 h; GLP-1R form is constitutively active; Potency, µM (titrated, usually from 38.3 µM), for the others: at the top dose activity change, negative = inhibition, usual class: inhibitors; hit rate 1.6% among 410,000; AID 624417, 2012; further: potency means the concentration at half of the fitted maximal effect; on the % scale 0 is the no-effect control and ±100 the full control effect; nearly all actives have a fitted effect of over 55% in size
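HEK293 cells stably co-expressing a cAMP-responsive luciferase reporter and constitutively active GLP-1R were seeded, incubated 12 h, then exposed to compounds for 24 h at 37 C. Luminescence was read 12 min after detection reagent; inverse agonists lower signal.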
The depositor's hits bear a star; ? = inconclusive; · = not tested or not shown; [ ] = dose if it differs, or a comment. A selection: hits, their analogues and other compounds. The true share with any hit is near 2.9%. Unless noted, the call rests on the fitted dose curve; in most records, active means well fitted curve in the direction sought with a large enough effect; inconclusive means small, poorly fitted or top-dose-only effect, or another doubt; inactive means no such curve, though single readings can be large; an effect the other way counts as inactive or inconclusive.

SMILES | HEK293 tox | p53 reactivator | ClpP mod | GLP-1R agonist | LDHA inh | GLP1R inv ag
COCCCNC(=O)c1c(N)n(-c2ccc(S(N)(=O)=O)cc2)c2nc3ccccc3nc12 | 255.1% | 0.5% | 15.8µM* | -0.6% | -2.8 | -2.5%
COC(=O)C1(C(=O)OC)NOC2C(=O)N(c3ccc(Cl)cc3Cl)C(=O)C21 (centres undefined) | 10.4% | 14.1% | -2.4% | -4.8% | 1.6 | 21.0%
CCOC(=O)c1c(-c2ccccc2)oc2ccc(OCC(O)CN(C)C)cc12 (centres undefined) | ? | -9.3% | · | 4.8% | 4.1 | 2.82µM*
O=C(CCc1ccccc1)OCC(=O)c1ccc(Br)cc1 | 0.0% | 8.6% | -2.1% | 4.8% | -3.6 | 10.8%
CCn1c(C)nc2cc(S(=O)(=O)C(F)(F)F)ccc21 | 9.4% | 5.3% | -2.2% | 4.2% | -5.1 | 9.6%
O=C(C1CCCN(S(=O)(=O)c2ccc(Cl)cc2)C1)N(Cc1cccs1)C1CC1 (centres undefined) | -11.6% | -17.6% | -2.4% | 1.7% | 0.2 | 10µM*
O=C(Cc1ccccc1)Nc1ccc(NC(=O)C2CCCCC2)nc1 | -15.9% | -3.0% | -0.7% | 4.5% | -2.0 | 7.08µM*
Cc1cc(C)nc(Nc2nc(C)c3cc(C)c(C)cc3n2)n1 | · | · | · | · | -4.4 | ·
Cc1ccc(S(C)(=O)=NC(=O)NC(=O)c2c(F)cccc2Cl)cc1 (centres undefined) | -0.7% | -4.8% | 0.2% | -1.7% | -3.9 | 23.4%
Cc1ccc2nc(NC(=O)c3cc(-c4ccco4)nc4ccccc34)sc2c1 | -17.7% | ? | 17.8µM* | -9.8% | -5.5 | -20.5%
COc1ccc2nc(C)cc(NCc3cccc(C(F)(F)F)c3)c2c1 | ? | 4.0% | · | 4.2% | -5.5 | 2.82µM*
CCn1nc(NC(=O)c2ccccn2)c2cc3cccc(C)c3nc21 | 18.9% | 24.4% | 31.6µM* | -6.8% | -9.4 | 5.5%
CC1(C)Cc2c(C#N)c(N3CCN(C(=O)c4ccco4)CC3)nc(Cc3ccccc3)c2CO1 | -20.1% | -4.4% | 28.2µM* | 0.7% | -7.5 | ?
COCCCN(C)C1CCN(C(=O)Nc2ccc(F)cc2)CC1 | 4.2% | 12.8% | 0.8% | -0.9% | 1.0 | 9.8%
CCOC(=O)c1[nH]c(C)c(C(=O)Nc2ccc(C)c(F)c2)c1C | -26.9% | -10.2% | 3.0% | -1.0% | -6.2 | -3.7%
Cc1ccccc1NC(=O)C1CC(=O)N(c2ccccc2F)C1 (centres undefined) | 1.4% | -6.9% | 14.1µM* | -23.2% | -4.1 | -8.3%
COc1ccc(OCc2ccc(/C=N\NC(=O)c3sccc3C)o2)cc1 | -2.4% | 10.1% | 20.8% | 5.6% | -0.2 | 22.7%
COc1ccc(-c2cn3c(n2)sc2cc(C(=O)NC4CCCCCC4)ccc23)cc1 | 0.6% | · | -14.7% | · | 3.0 | 11.0%
CCOC(=O)c1[nH]c2ccc(OC)cc2c1NC(=O)CCN1CCCC(C)C1 (centres undefined) | -6.1% | -3.7% | 31.6µM* | -6.5% | -0.2 | 3.5%
CC(NC(=O)/C(=C/c1ccc(OC(F)F)cc1)c1ccccc1)c1ccccc1 (centres undefined) | 21.5% | 3.5% | -7.2% | -13.3% | -2.6 | 4.47µM*
Cc1ccc(Cn2ccc(NC(=O)c3cc(-c4ccc(Br)cc4)on3)n2)cc1 | 5.6% | 2.3% | -16.9% | 0.7% | -0.3 | 2.7%
CC1CCCCC1NCC(=O)Nc1ccccc1-c1ccccc1 (centres undefined) | -0.2% | -8.9% | 1.1% | 4.9% | -17.2 | 4.47µM*
CC1(C)c2ccccc2N2CC(=O)N[C@@]21/C=C/C=C/c1ccccc1 | -9.2% | 0.0% | -0.4% | -2.4% | -4.0 | 3.55µM*
O=C(CCSc1ccccc1Cl)NNC(=O)c1ccncc1 | 6.2% | -0.3% | -3.0% | -6.5% | -5.1 | 5.2%
CC(=O)c1ccc(NC(=O)CSc2ccc3nnc(-c4ccccn4)n3n2)cc1 | -13.2% | -4.8% | -3.0% | 1.6% | -0.9 | 49.8%
SMILES | HEK293 tox | p53 reactivator | ClpP mod | GLP-1R agonist | LDHA inh | GLP1R inv ag
CCOc1ccc(S(=O)(=O)Nc2ccc(Cl)cn2)c(C)c1C | 2.0% | 7.4% | -19.8% | -14.3% | -0.7 | 11.2µM*
Cc1ccccc1N=C1NN=C(c2ccccc2F)CS1 | ? | 12.6µM* | -3.8% | 2.1% | -14.3 | ?
Oc1cc2ccccc2cc1-c1nnc2n1-c1ccccc1SC2 | -10.8% | -7.0% | -0.8% | -11.0% | -1.1 | -28.7%
CC(Nc1oc(-c2ccc(COc3ccccc3)o2)nc1C#N)c1ccccc1 (centres undefined) | -20.2% | · | 4.4% | · | 1.1 | -31.0%
COc1cc(C2Nc3ccccc3C(=O)N2c2ccccc2OC)ccc1O (centres undefined) | 2.6% | 1.0% | 31.6µM* | -2.8% | -3.4 | 15.6%
COc1cccc(NC(CNS(=O)(=O)c2ccc(Cl)cc2)c2ccccc2)c1 (centres undefined) | ? | · | 0.6% | · | 6.6 | 10µM*
C=C(C)CSc1nc2ccccc2c(=O)n1-c1c(C)n(C)n(-c2ccccc2)c1=O | -0.9%[7.66 µM] | -0.2% | 0.0% | 0.4% | -1.3 | 14.8%[7.66 µM]
CC(C(=O)NCc1ccco1)n1nc(-c2ccccc2)c2cc(Cl)ccc21 (centres undefined) | 1.2% | 2.2% | -7.0% | -3.5% | -7.1 | -12.1%
CCOCCn1c(=O)c2c(nc(-n3nc(C)cc3C)n2CC)n(C)c1=O | · | · | · | · | -11.1 | ·
Cc1ccc(S(=O)(=O)c2ccc([N+](=O)[O-])cn2)cc1 | ? | -17.3% | · | -4.0% | 9.0 | 7.94µM*
O=c1/c(=C/c2ccc([N+](=O)[O-])cc2)sc2n1CCCN=2 | -15.3% | -39.7% | -1.2% | -5.1% | 2.3 | 18.7%
COc1ccc(N2C(=O)C(Cl)=C(Nc3ccccc3OC)C2=O)cc1 | -19.2% | 8.4% | 1.6% | -9.5% | -0.5 | 12.9%
CCn1nc(NS(=O)(=O)c2ccc(F)cc2)c2cc3cccc(C)c3nc21 | -4.1% | 3.8% | 0.8% | -5.6% | -2.2 | 10µM*
COc1ccc(-c2ccc([C@H]3[C@@H]4C=CCC[C@@]4(C)C(=O)N3Cc3ccccc3)c(F)c2)cc1 | 30.9% | 3.8% | ? | -5.4% | -0.9 | ?
CCOC(=O)c1c(NC(=O)c2ccccc2C(=O)O)sc2c1CCCC2 | 15.2% | · | -0.5% | -3.1% | -3.8 | -4.0%
Cc1ccc(C(CC(=O)NCCCN(C)C)c2ccc(OC(C)C)cc2)cc1 (centres undefined) | -17.0% | -8.0% | · | 7.7% | -4.0 | 11.2µM*
COc1cc2[nH]c(=O)n(Cc3ccc(C(=O)NCCCN4CCC(C)CC4)cc3)c(=O)c2cc1OC | 1.8% | -3.1% | ? | 12.0% | -9.5 | 0.0%
O=C1NCCc2c1[nH]c1ccccc21 | -11.1% | 1.4% | 25.1µM* | 2.9% | -0.3 | 13.2%
